Compound activity from PubChem.
A selection: hits, their analogues and other compounds. The true share with any hit is near 27%.
CYP2C9 activ: activators of human CYP2C9; P11712; recombinant CYP2C9, luciferin-H conversion, luminescence; stronger effect = higher value; factor 1 = untreated enzyme, 0 = blocked; activation factor at 5 µM; 96,000 tested, 1.4% active; AID 1024;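 active means activation factor of 2 or more for CYP2C9 at a 5 µM dose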;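 further: 0 = sulfaphenazole-blocked wells and 1 = vehicle-only wells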
CYP2C19 inh: inhibitors of human CYP2C19; CYP2C19 Supersomes, luciferin-H EGE luminescence, 30 min; inhibition, % at 5 µM; P33261; 96,000 tested, 21% active;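 active means CYP2C19 inhibition above a set limit at 5 µM in the primary screen, cut at about 50% in these data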;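 further: plate controls were negative control wells for no effect and 2.5 mM tranylcypromine positive control for full effect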
Target sequence (P33261 whole entry, looked up): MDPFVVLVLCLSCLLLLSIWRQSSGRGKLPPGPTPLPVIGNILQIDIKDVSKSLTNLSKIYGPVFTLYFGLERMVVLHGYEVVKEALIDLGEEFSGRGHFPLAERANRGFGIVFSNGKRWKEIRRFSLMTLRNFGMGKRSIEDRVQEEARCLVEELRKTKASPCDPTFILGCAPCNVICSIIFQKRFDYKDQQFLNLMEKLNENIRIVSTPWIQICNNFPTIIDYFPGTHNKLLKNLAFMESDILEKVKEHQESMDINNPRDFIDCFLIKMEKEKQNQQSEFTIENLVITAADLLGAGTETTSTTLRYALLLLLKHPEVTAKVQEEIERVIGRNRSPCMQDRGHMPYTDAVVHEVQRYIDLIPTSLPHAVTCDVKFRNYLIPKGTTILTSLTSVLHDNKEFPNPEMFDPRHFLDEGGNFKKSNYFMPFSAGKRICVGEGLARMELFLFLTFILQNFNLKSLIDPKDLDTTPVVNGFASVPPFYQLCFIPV
PTK2B oligo ant: Pyk2 (human) oligomerization antagonism. AID 1347419. z-score (the deposit names both 25 µM and 10 µM). 99,000 tested, 0.83% active. Q14289. Q293 cells, Pyk2 FERM NanoBiT luminescence; stronger effect = lower value;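 active means Z-score of -3 or lower, scaled per plate to the spread of control and sample wells; inactive means z-score above -3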;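 further: negative z-score means lost luminescence so less FERM oligomerization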
Cav32 inh: human Cav3.2 channel inhibition, primary screen | 100,000 tested, 4% active | B-score at 10 µM | Cav3.2-expressing cells, Fluo-4 calcium fluorescence FDSS; stronger effect = lower value | O95180;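 active means single-dose well whose peak fluorescence ratio is a statistical outlier from its plate by either plate-standardised score or position-corrected B-score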
CYP2C9 inh: blocks human cytochrome P450 2C9. P11712. CYP2C9 Supersomes, luciferin-H conversion, luminescence. inhibition, % at 5 µM. 96,000 tested, 20% active. AID 777;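 active means blocking of liver enzyme CYP2C9 beyond about 50% at 5 µM, limit read from the data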
CYP2C19 activ: activators of human cytochrome P450 2C19; P33261; recombinant CYP2C19, luciferin-H EGE luminescence; stronger effect = higher value; 0 = fully inhibited enzyme, 1 = untreated enzyme; activation factor at 5 µM; 96,000 tested, under 10 active; AID 1025;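 active means activation factor of at least 2 at 5 µM in the primary screen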;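 further: 0 = wells with 2.5 mM tranylcypromine and 1 = vehicle-only wells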
* = called active by the depositor; x = not tested or not shown.

SMILES	CYP2C9 activ	CYP2C19 inh	PTK2B oligo ant	Cav32 inh	CYP2C9 inh	CYP2C19 activ
COC(=O)N1[C@H](C)C=C[C@]1(Cc1ccccc1)C(=O)O	x	x	x	0.4	x	x
CSCC[C@H](NC(=O)OC(C)(C)C)c1nnc(SCC=C(C)C)o1	0.4	51*	-0.21	-1.3	57*	0.5
CCOCCN1CCN(c2c(C)c(C)nc3cc(-c4cc(OC)cc(OC)c4)nn23)CC1	0.5	87*	-0.21	-1.2	54*	0.1
Cc1sc2ncn(CC(=O)NCCCC(=O)N3CCN(c4ncccn4)CC3)c(=O)c2c1C	0.8	1	1.6	0.13	24	1
CCN(c1ccccc1)S(=O)(=O)c1cnc[nH]1	0	98*	1	0.07	100*	0
COC(=O)c1oc2ccc(Cl)cc2c1-n1cccc1	0.3	58*	2	-1	72*	0.4
COc1cc2c(cc1OC)-c1cc(N3CCCCCC3)nc(=O)n1CC2	0.7	-2	-0.95	0.12	31	1
CN1CCN(C(=O)c2ccc3c(=O)n4c(nc3c2)CCCCC4)CC1	1	-4	0.97	-0.026	-4	1
CCOC(=O)N1CCN(c2c(NCC3CCN(Cc4cccc(C)c4)CC3)c(=O)c2=O)CC1	1	-6	x	-0.18	-2	1.1
CCN(CC)c1ncn(Cc2c(Cl)cccc2Cl)c2ncnc1-2	0.6	35	-1.1	-3.2	36	0.6
O=C(CN1CCN(C(=O)c2ccco2)CC1)Nc1ccc2c(c1)OCCO2	0.8	4	1.8	0.64	16	1
CSCC(=O)NS(=O)(=O)c1ccc(C)cc1	x	x	x	0.44	x	x
COc1ccc(NC(=O)C(=O)N2N=C(C(C)C)CC2(O)C(F)(F)F)cc1 (stereo not drawn)	1.1	-4	0.28	0.066	-6	1
COc1ccc(-c2nnc(SCc3ccccn3)n2C)cc1	x	x	-0.12	-0.09	x	x
COCC(=O)N(C)c1nnc(-c2cnc(C)cn2)s1	0.9	1	0.87	-0.37	7	1
CCSc1nnc(NC(=O)Cc2ccc(OC)cc2)s1	0.6	25	-0.5	-2	35	0.8
N/C(Cc1cccs1)=N\OC(=O)COc1ccc(Cl)cc1Cl	0.9	33	-0.23	0.25	8	0.7
CCSc1nnc(NC(=O)c2nc(-c3ccccc3)n(-c3ccccc3)n2)s1	0.1	55*	-2.9	-1.4	92*	0.5
Cc1cccc(/C=N\NC(=O)c2sccc2-n2cccc2)c1	0.9	44	-0.01	-4.1*	12	0.6
Cc1ccc2nc(-c3ccccc3)cc(C(=O)N3CCc4ccccc4C3)c2c1	0.7	20	-1	x	33	0.8
CCC(C)[C@H](NC(=O)NCc1cccc(OC)c1)C(=O)OC (stereo partly drawn)	0.9	36	0.23	-0.11	8	0.6
C/C(=N/OC(=O)c1c(F)cccc1F)c1nccs1	1.1	14	1.2	-4.7*	-10	0.9
Fc1ccc(NC(=S)N/N=C/c2ccc(F)c(F)c2)c(F)c1	0.8	54*	0.72	0.0072	23	0.5
CC1CCCC(C)N1C(=O)CSc1nnc(COc2ccccc2)n1-c1ccccc1 (stereo not drawn)	0.6	65*	-0.73	-3.5*	42	0.4
CCn1c(/C=C/N(C)c2ccccc2)[n+](CC)c2ccc(Cl)cc21	0.8	2	0.53	-1.3	16	1
SMILES	CYP2C9 activ	CYP2C19 inh	PTK2B oligo ant	Cav32 inh	CYP2C9 inh	CYP2C19 activ
COc1ccc(Cl)c(NCCC(=O)O)c1	x	x	0.7	0.51	x	x
CS(=O)(=O)N1CCN(c2ccccc2NC(=O)c2cccnc2Cl)CC1	1	7	-1.1	1.4	4	0.9
CCC(=O)n1nc(-c2ccccc2)nc1SCC(=O)Nc1ccc(C)cc1	0.8	-2	0.07	x	22	1
CCN(CC)c1ccc(NC(=O)c2cccc(OC)c2)c(C)c1	2.5*	-3	-1.3	-1.2	-150	1
CCOC(=O)c1ccccc1NC1CC(=O)N(c2ccccc2C)C1=O (stereo not drawn)	0.2	80*	-1.6	-1.7	76*	0.2
CC1=NN(c2ccccc2)C(=O)/C1=C/c1cc2cc(C)ccc2nc1N1CCCCC1	0.2	67*	x	1.4	81*	0.3
Cn1c(SCC(=O)NC2CCCC2)nc2cccnc21	1.1	38	0.37	1.2	-6	0.6
O=C(Nc1ccccc1-c1ccccc1)c1ccc(NC(=O)c2ccco2)cc1	0.5	53*	-1.5	-5.5*	48	0.5
S=c1sc2c(N3CCN(Cc4ccccc4)CC3)ncnc2n1-c1ccccc1	0.4	38	-1.7	-1	60*	0.6
O=C1c2ccccc2N2C(=O)c3ccccc3C2N1O (stereo not drawn)	0.9	-1	-1.5	-0.54	9	1
Cc1ccc(-n2nnnc2SCc2nnc(-c3ccccc3Br)o2)c(C)c1	0.4	66*	-1.5	-2.5	56*	0.3
O=C(Nc1ccc(Cl)c(-c2nc3ccccc3[nH]2)c1)c1cccnc1	0.2	60*	-1.1	0.63	83*	0.4
Cc1ccc(C(C(=O)NC2CCCC2)N2CCCC(C)C2)cc1 (stereo not drawn)	0.6	49	x	0.39	40	0.5
c1ccc2nc(-c3ccc(N4CCOCC4)cc3)ccc2c1	1.5	41	-1.1	-0.57	-45	0.6
CCCc1nc2ccccc2c(C(=O)OCC(=O)NCc2ccco2)c1CC	0.3	46	-1	-2	70*	0.5
CC(C)(C)OCC(NC(=O)C(CC(N)=O)NC(=O)OC(C)(C)C)C(=O)OC(C)(C)C (stereo not drawn)	1.1	3	0.32	-1.2	-7	1
Cn1c(CN2CCCCC2)nc2cc(NC(=O)c3cccs3)ccc21	0.1	99*	-0.89	0.57	87*	0
CCS(=O)(=O)c1ccc(NC(=O)c2ccccc2Cl)c(O)c1	0.5	4	0.35	x	53*	1
Cc1ccc(Nc2nc3c([nH]2)c(=O)n(C)c(=O)n3C)cc1	0.4	9	-0.34	-1.4	60*	0.9
Cn1c(=O)c2c(nc(Sc3n[nH]c(N)n3)n2Cc2ccccc2Cl)n(C)c1=O	0.8	54*	0.66	-0.057	15	0.5
COc1ccc(Cn2nc(C)n(N(C)c3ncc(C(F)(F)F)cc3Cl)c2=O)cc1	0.8	53*	-0.28	-2.4	16	0.5
Cc1noc(C)c1COc1cccc(C(=O)NCc2ccccc2Cl)c1	0.5	58*	0.09	-1.6	53*	0.4
CCc1ccccc1N(C(=O)c1cccs1)C1C=CS(=O)(=O)C1 (stereo not drawn)	0.9	71*	-0.73	0.81	14	0.3
O=C(NC1CC1)c1cc(=O)c2ccccc2o1	1	13	-0.24	0.037	2	0.9
